Experimental findings from PubChem BioAssay (NCI) are described below.

Some test systems named below: NCI-H23 lung; NCI-H226 lung; NCI-H322M lung; HOP-62 NSCLC; NCI-H460 lung; HOP-92 NSCLC; NCI-H522 lung; A549/ATCC NSCLC; 786-0 renal; COLO 205 colon.
What all share (experiment): NCI-60 one-dose screen, 48 h (100 = growth as untreated, 0 = no growth, -100 = all killed)
Conditions in all cases: 10 µM

Compounds without any hit were thinned out: in the full panel of roughly 83,000, 20% have a hit.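 Compound tested at a single concentration for 48 hours in 96-well plates; a percent growth value below 10 was scored as active.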 Unmarked numbers belong to inactive results. Activity calls are given as the source filed them.

Turning to `O=C(NCCCCC(c1ccc(F)cc1)c1ccc(F)cc1)NCCCc1cccnc1`, the growth was 24% with NCI-H23 lung; 41.2% in the experiment with NCI-H226 lung; 64.8% in the experiment with NCI-H322M lung; 56.2% in the experiment on HOP-62 NSCLC; 28.8% with NCI-H460 lung; 19.4% in the experiment on HOP-92 NSCLC. Besides, the growth with NCI-H522 lung is 16.8%; in the experiment on A549/ATCC NSCLC, 27.2%; in the experiment with 786-0 renal, 47.7%.
On to `COc1cc2c(cc1OC)CN(CCCCOc1cc(O)c3c(=O)cc(-c4ccccc4)oc3c1)CC2`, for which the growth with NCI-H23 lung is 67.2%; in the experiment with NCI-H226 lung, 63.5%; in the experiment with NCI-H322M lung it was 92.5%; with HOP-62 NSCLC it was 80.7%; in the experiment with NCI-H460 lung, 49.6%; in the experiment with HOP-92 NSCLC it was 64.2%. Besides, the growth was 58.4% in the experiment on NCI-H522 lung, 67.7% in the experiment with A549/ATCC NSCLC and 23.9% in the experiment with 786-0 renal.
As for `COc1cc(OC(F)(F)F)ccc1C(=O)Nc1sc2c(c1C#N)CCC(=O)C2`, the growth was 54.5% with NCI-H23 lung; 87.9% in the experiment with NCI-H226 lung; 97.9% with NCI-H322M lung; 84.8% in the experiment on HOP-62 NSCLC; 100% with NCI-H460 lung; 95.2% in the experiment with HOP-92 NSCLC. Besides, the growth in the experiment on NCI-H522 lung was -36.3% (active); with A549/ATCC NSCLC, 93.5%; with 786-0 renal it was 97.5%.
As for `O=C1Nc2ccc(Cl)cc2/C1=C/c1cccc(OCc2ccccc2)c1`, the growth is 31% with NCI-H23 lung; 17.2% with NCI-H226 lung; 44.6% with NCI-H322M lung; 32.9% in the experiment with HOP-62 NSCLC; 13.5% with NCI-H460 lung; 16.5% in the experiment with HOP-92 NSCLC. Also, the growth with NCI-H522 lung was 35.9%; with A549/ATCC NSCLC it was 43.2%; with 786-0 renal it was 40.5%; with COLO 205 colon, 45.8%.
Take `O=C(Nc1nc2ccc([N+](=O)[O-])cc2s1)Nc1ccccc1I`: the growth is -6.9% (active) in the experiment on NCI-H23 lung; -7.84% (active) in the experiment on NCI-H226 lung; -0.431% (active) in the experiment with NCI-H322M lung; 7.62% (active) in the experiment with HOP-62 NSCLC; 6.36% (active) in the experiment with NCI-H460 lung; -28.1% (active) with HOP-92 NSCLC. The figures for the growth with NCI-H522 lung, in the experiment with A549/ATCC NSCLC and with 786-0 renal were -23.7% (active), 3.05% (active) and 0.486% (active), respectively.
On to `CC[C@@]1(O)C(=O)OCc2c1cc1n(c2=O)Cc2c-1nc1cc(F)c(C)c3c1c2[C@@H](N)CC3`, for which the growth in the experiment on NCI-H23 lung was -57.4% (active); in the experiment on NCI-H226 lung it was -54.1% (active); in the experiment with NCI-H322M lung it was 0.642% (active); in the experiment with HOP-62 NSCLC, -31.7% (active); in the experiment with NCI-H460 lung, -4.63% (active); in the experiment with HOP-92 NSCLC it was 15.1%. Moreover, the growth with NCI-H522 lung is -53.9% (active); in the experiment with A549/ATCC NSCLC, -57.9% (active); in the experiment with 786-0 renal, 5.22% (active); with COLO 205 colon, -81.6% (active).
For `CS(=O)(=O)Nc1ccc(-c2ccc3c(c2)ncn3-c2ccc(NC(=O)Nc3ccc(Cl)c(C(F)(F)F)c3)cc2)cc1`, the growth with NCI-H23 lung is -70.3% (active); in the experiment on NCI-H226 lung it was -51% (active); in the experiment with NCI-H322M lung, -42.9% (active); with HOP-62 NSCLC, -87.1% (active); in the experiment with NCI-H460 lung, 0.554% (active); in the experiment with HOP-92 NSCLC, -43.5% (active). The growth was -87.6% (active) in the experiment on NCI-H522 lung, -75.1% (active) with A549/ATCC NSCLC and -77.9% (active) in the experiment on 786-0 renal.
Turning to `OCCNc1oc(-c2ccccc2)nc1[P+](c1ccccc1)(c1ccccc1)c1ccccc1`, the growth is 8.3% (active) in the experiment on NCI-H23 lung; 1.88% (active) in the experiment with NCI-H226 lung; 55.3% in the experiment with NCI-H322M lung; 24.2% with HOP-62 NSCLC; 5.2% (active) with NCI-H460 lung; -22.6% (active) in the experiment with HOP-92 NSCLC. Moreover, the growth is 2.33% (active) with NCI-H522 lung, 45.8% in the experiment with A549/ATCC NSCLC and 21.2% in the experiment with 786-0 renal.
Regarding `C=C1CCC2C3(C)COC(c4ccccc4F)OC3CCC2(C)C1C/C=C1/C(=O)OCC1O` (stereo unspecified), the growth in the experiment on NCI-H23 lung was -38.8% (active); in the experiment with NCI-H226 lung it was -25.6% (active); in the experiment with NCI-H322M lung, 14.5%; in the experiment with HOP-62 NSCLC, -41.7% (active); in the experiment on NCI-H460 lung, -14.6% (active); in the experiment on HOP-92 NSCLC, -37.5% (active). For the same compound, the growth was -72.5% (active) with NCI-H522 lung, -5.16% (active) in the experiment on A549/ATCC NSCLC and -86.8% (active) in the experiment with 786-0 renal.
For the compound `Oc1ccc(/C=C2\CCCc3cc4ccc(O)cc4[o+]c32)c(O)c1`, the growth in the experiment on NCI-H23 lung is 30%; in the experiment with NCI-H226 lung, 77.6%; with NCI-H322M lung, 63.3%; in the experiment with HOP-62 NSCLC, 44.7%; in the experiment on NCI-H460 lung it was 19.8%; in the experiment on HOP-92 NSCLC, 40.9%. The values for the growth in the experiment with NCI-H522 lung, in the experiment with A549/ATCC NSCLC and with 786-0 renal were 4.53% (active), 83% and 24.4%, respectively.
For the compound `CN1CCN(Cc2ccc(NC(=O)c3cncc(C#Cc4cnc5ccc(N[C@H]6CCOC6)nn45)c3)cc2C(F)(F)F)CC1`, the growth in the experiment with NCI-H23 lung was -80.4% (active); with NCI-H226 lung, -89.1% (active); in the experiment on NCI-H322M lung it was -95.3% (active); with HOP-62 NSCLC it was -80% (active); with NCI-H460 lung, -76.1% (active); with HOP-92 NSCLC, -79.4% (active). In addition, the growth with NCI-H522 lung is -69.1% (active); in the experiment on A549/ATCC NSCLC, -59.9% (active); in the experiment with 786-0 renal it was -75.6% (active).
Consider `Cc1ccc(/C=C(\C#N)n2nnc3c(F)cccc32)cc1`, for which the growth in the experiment with NCI-H23 lung is 14.7%; in the experiment with NCI-H226 lung it was 16.8%; with NCI-H322M lung, 10.1%; with HOP-62 NSCLC, 17.8%; with NCI-H460 lung it was 3.45% (active); in the experiment with HOP-92 NSCLC, -4.81% (active). Besides, the growth was 1.65% (active) with NCI-H522 lung, -3% (active) with A549/ATCC NSCLC, 38.5% in the experiment with 786-0 renal and -70.6% (active) with COLO 205 colon.
On to `O=C(NCCCCCCCCCC[P+](c1ccccc1)(c1ccccc1)c1ccccc1)c1ccc(-n2nc(-c3ccccc3O)nc2-c2ccccc2O)cc1`, for which the growth with NCI-H23 lung was -66.8% (active); in the experiment with NCI-H226 lung, -58.9% (active); in the experiment with NCI-H322M lung it was -91.1% (active); with HOP-62 NSCLC it was -64.1% (active); with NCI-H460 lung, 8.35% (active); with HOP-92 NSCLC it was -74.9% (active). Moreover, the growth is -78.3% (active) in the experiment on NCI-H522 lung, -51.9% (active) in the experiment on A549/ATCC NSCLC, -64% (active) with 786-0 renal and -83.1% (active) with COLO 205 colon.
`Cc1cc2nc3c4ccccc4n(CCO)c3nc2cc1C`: the growth is 60.1% in the experiment on NCI-H23 lung; 69.7% in the experiment on NCI-H226 lung; 92.4% in the experiment with NCI-H322M lung; 68.8% in the experiment on HOP-62 NSCLC; 98.3% with NCI-H460 lung; 34.9% with HOP-92 NSCLC. The growth was 78.8% with NCI-H522 lung, 97.6% in the experiment on A549/ATCC NSCLC, 12.1% with 786-0 renal and 106% in the experiment with COLO 205 colon.
